Here are results for 5 compounds from PubChem BioAssay AID743446 (Broad Institute, 2014).

Potency and affinity values are given separately. Activity calls are given as the source filed them. No rule for the calls is given here.

This assay can be described thus: HEK293 cell cytotoxicity, dose response, cytotoxicity control, plate reader, cherry-picked samples (AID 743446). The conditions noted are these: stronger effect = lower value; at 26 µM unless noted.
Take `O=C(O)c1nn(Cc2ccc(Cl)cc2Cl)c2ccccc12`: the max activity is 19.3% [at 0.38 µM] (inactive).

As for `COC(=O)c1ccc(NC(=O)CSc2nc3ccc(N4C(=O)C5C6C=CC(C6)C5C4=O)cc3s2)cc1` (stereo not given), the max activity is -25.2% (inactive).

Turning to `CNC(=O)Oc1cccc(-c2cn3cc(Cl)ccc3n2)c1`, the max activity was 27.7% [at 0.38 µM] (inactive).

Consider `O=Cc1cn(Cc2cccc([N+](=O)[O-])c2)c2ccccc12`, for which the max activity was -15.2% [at 12 µM] (inactive).

With `CC(C)(C)n1cc(C(=O)c2ccc3ccccc3c2O)cn1`, the max activity was -8.13% (inactive).
